Assay outcomes as filed in PubChem.
RBX1-CUL1 inh: inhibitors of human ROC1-CUL1 ubiquitin ligase activity; 140,000 compounds, 0.6% hits; in vitro K48 di-Ub FRET, acceptor:donor ratio, 45 min; P62877+Q13616; AID 1347404; inhibition, % at 10 µM; in the data active = inhibition above about 25%
Of the large screens only hits and unclear results are named; the others gave an inactive call. The sample as a whole holds a higher share of hits than the screen did.

COc1ccc(/C=C2/C(=O)N(Cc3ccco3)C(=O)N(C(C)C)C2=O)cc1	RBX1-CUL1 inh 103
O=C1NC(=O)C(Br)(Br)C(=O)N1Cc1ccccc1	RBX1-CUL1 inh 76
O=c1[nH]c(-c2ccccc2)nc(SC2CCCCC2Cl)c1C(F)(F)F (centres undefined)	none
CCC1(c2ccccc2)C(=O)NC(=O)N(CCN2CCOCC2)C1=O (centres undefined)	none
COc1cc(C(c2c(C)[nH]n(-c3ccccc3)c2=O)c2c(C)[nH]n(-c3ccccc3)c2=O)cc(OC)c1OC	RBX1-CUL1 inh 62
COc1ccc(N2CCN(CC(=O)Nc3ccc(Cl)cc3C(=O)c3ccccc3)CC2)cc1	none
COc1ccc(-n2c(/C=C/c3ccc(F)cc3)nc3ccccc3c2=O)cc1	none
COc1cc(CN2CCN(C(=O)Cc3ccccc3)CC2)cc(OC)c1OC	none
CCOC(=O)C1=C(c2ccccc2)N2c3ccccc3C3c4ccccc4C1NC32 (centres undefined)	none
CCN(CC)c1ccc(/C=C2\C(=O)NC(=S)N(c3ccc(OC)cc3OC)C2=O)o1	none
N#CC1(C(=O)O)C(c2ccc(Cl)cc2)C(C(=O)Oc2ccccc2)N2C=C(C(=O)O)C=CC21 (centres undefined)	none
COc1ccc(C=C2C(=O)N(C)C(=O)N(C)C2=O)cc1	none
Cc1cccc(N2C(=O)/C(=C/c3cc(C)n(-c4ccc(C(=O)O)c(Cl)c4)c3C)C(=O)NC2=S)c1C	none
Nc1ccncc1Br	none
N=C1C(Cl)C(=O)NC(=O)N1Cc1ccccc1 (centres undefined)	none
O=C1NC(=S)N(c2ccc(Br)cc2)C(=O)/C1=C/c1ccc(-c2ccccc2C(=O)O)o1	RBX1-CUL1 inh 83
CN1C2CCC1CC(NCc1ccccc1)C2 (centres undefined)	none
CN(Cc1ccco1)Cc1nc2ccccc2c(=O)n1-c1ccc(F)cc1	none
CCN(CC)c1ccc(/C=C2\C(=O)NC(=S)N(C)C2=O)o1	none
CC(C)N1C(=O)/C(=C/C=C/c2ccco2)C(=O)N(Cc2ccco2)C1=O	none
CC(C)=CCN1CCCC(C(=O)c2ccc(Cl)cc2)C1 (centres undefined)	none
O=c1c2ccccc2nc(CCc2ccccc2)n1-c1cc(Cl)cc(Cl)c1	none
CCOc1ccc(N2C(=O)/C(=C/c3ccc(CN(CCC#N)S(C)(=O)=O)o3)C(=O)NC2=S)cc1	none
COc1cc(C2SCC(=O)Nc3c2c(-c2ccccc2)nn3-c2ccccc2)cc(OC)c1OC (centres undefined)	none
Cc1c(Cl)cccc1N1C(=O)/C(=C/c2ccc(-c3ccc(C(=O)O)cc3)o2)C(=O)NC1=S	RBX1-CUL1 inh 52
